# Data reported in PubChem BioAssay AID1986 (Sanford-Burnham Center for Chemical Genomics, 2009).
# The campaign covered roughly 290,000 compounds. About 890 (0.31%) were called active. Cut-off read from the data, not from the text of the source: active = inhibition mostly above about 52% (no sharp cut-off); inactive = mostly below about 76%. Shown is part of a subset that was picked to be rich in actives.
# Experiment: inhibitors of HIV fusion peptide binding, primary screen, biochemical, uHTS, fluorescence dequenching (AID 1986)
# Settings: cell-free peptide binding, 30 min, stronger effect = higher value
# [1] = measured here: repeat confirmation average inhibition, at 18.6 µM
Compound,inhibition (at 20 µM),inhibition [1]
COc1ccc(C)cc1S(=O)(=O)NC1CCCCCC1,-1.6% (inactive),–
Cc1cc(-n2c(C)cc(C(=O)CSc3ccc4c(c3)OCCO4)c2C)no1,2.6% (inactive),–
COc1ccc(C(=O)N2C(=S)NC(=O)/C2=C\c2ccc(C)cc2)cc1,43.1% (inactive),–
CCOCCCNc1nc2c(C)cccn2c(=O)c1/C=C1\SC(=S)N(CC(C)C)C1=O,58.9% (active),63.6%
Cc1onc(-c2c(F)cccc2Cl)c1C(=O)OCC(=O)NC(N)=O,-0.8% (inactive),–
CCCCCCCCn1ccc(=N)cc1,-1.2% (inactive),–
O=C(CSc1nnc(-c2ccccc2F)o1)NC1CCCCC1,-0.3% (inactive),–
Cc1ccc(S(=O)(=O)c2cc3c(=O)n4ccccc4nc3n(CCc3ccccc3)c2=N)cc1,25% (inactive),–
CCOC(=O)C1=C(COC(=O)C2(C)CC2(Cl)Cl)NC(=O)NC1c1ccccc1 (centres undefined),-1.7% (inactive),–
Cc1cccc(N=Nc2c(O)[nH]c3ccc(Br)cc23)c1,13.9% (inactive),–
CC(=O)Nc1sc(N/N=C\c2ccc(O)cc2)nc1-c1cccs1,-0.1% (inactive),–
CC(C)NC(=O)/C(C#N)=C\c1ccc(N(C)C)c(Br)c1,0.3% (inactive),–
COc1cc(/C=C2\SC(=Nc3ccc(F)cc3)N(c3ccc(F)cc3)C2=O)ccc1OCC(=O)O,35.3% (inactive),–
Cc1ccc(-n2nnc(-c3cc4ccccc4nc3Cl)n2)cc1,0.2% (inactive),–
CN(CCc1ccccn1)C1CCCN(S(=O)(=O)c2ccc(F)c(Cl)c2)C1 (centres undefined),-0.2% (inactive),–
CCOC(=O)c1sc2nc3c(SCC(=O)O)cc(C(=O)c4ccccc4O)cn3c(=O)c2c1C,49.9% (inactive),–
Cc1ccc(N2C(=O)c3ccc(C(=O)O)cc3C2=O)c(C)c1,-0.3% (inactive),–
Cc1coc2cc3oc(=O)c(CCC(=O)N4CCC(C(=O)O)(c5ccccc5)CC4)c(C)c3cc12,3.7% (inactive),–
Cc1cc(/C=C(\C#N)c2nc3ccccc3[nH]2)c(C)n1C,54% (active),–
Cc1ccc(S(=O)(=O)/N=C2/NC(=O)/C(=C\c3ccco3)S2)cc1,-3.4% (inactive),–
O=C(O)CCCN1C(=O)/C(=C\c2ccccc2OCc2ccccc2)SC1=S,63.8% (inactive),37.2%
O=C(O)CCCN1C(=O)/C(=C\c2ccco2)SC1=S,53% (inactive),3.5%
O=C(CCN1CCc2ccccc2C1)c1ccc2c(c1)OCCO2,1.4% (inactive),–
CCOc1ccc(CC(=O)Nc2cc(=O)n(C)c(=O)n2C)cc1,1.4% (inactive),–

Compound,inhibition (at 20 µM),inhibition [1]
O=C(Nc1sc2c(c1C(=O)O)CCC2)c1ccccc1,12.1% (inactive),–
CCCN1C(=O)/C(=C/c2c(N3CCNC(=O)C3CC(=O)OCC)nc3c(C)cccn3c2=O)SC1=S (centres undefined),146% (inactive),–
O=C(COc1ccc(Cl)cc1Cl)Nc1ccc2nc3n(c(=O)c2c1)CCCC3,-2.9% (inactive),–
COc1cccc(-c2noc(CCCC(=O)Nc3ccc(C(N)=O)cc3)n2)c1,0.5% (inactive),–
CCOc1cccc(-c2nnc(SCC(=O)Nc3ccc(OC)c(OC)c3)n2N)c1,-0.9% (inactive),–
CC(=O)NCCn1c(SCC(=O)NCCC(C)C)nc2ccccc2c1=O,-1.8% (inactive),–
O=C(CCCN1C(=O)/C(=C/c2ccco2)SC1=S)Nc1ccccc1C(=O)O,67.2% (inactive),29.8%
CCCCC/S(CC1CC1(Cl)Cl)=N\S(=O)(=O)c1ccc(C)cc1 (centres undefined),0.9% (inactive),–
CCOc1ccccc1-c1c2cc(O)c(=O)cc-2oc2cc(O)c(O)cc12,118% (active),–
CC1=Nc2nc(N3CCCCC3)c(C#N)c3c4c(nc(c23)N1)N(c1ccc(C(C)C)cc1)C(=O)C4,63.9% (active),–
COc1cccc(/C=N/NC(=O)c2oc3nc(-c4ccccc4)cc(-c4ccco4)c3c2N)c1,54.2% (active),55.5%
O=[N+]([O-])c1nn(-c2ccc3c(c2)OCCO3)n(O)c1=NCc1ccc(F)cc1Cl,51.7% (active),–
CC1CCCN(S(=O)(=O)c2ccc([N+](=O)[O-])cc2)C1 (centres undefined),1.5% (inactive),–
O=C1/C(=C/c2ccc(N3CCCC3)cc2)NC(=S)N1C1CC1,65.9% (active),83.2%
COc1cc(/C=C2\C(=N)N3N=C(S(C)(=O)=O)SC3=NC2=O)ccc1OS(=O)(=O)c1ccc(C)cc1,76.5% (active),–
C(=C\c1ccco1)/C1=NN(c2ccccc2)C(c2ccco2)C1 (centres undefined),81.8% (active),–
Cc1c(O)c2c3c(cccc3c1O)C(=O)N(c1ccccc1)C2=O,57.9% (active),55.3%
CCOC(=O)c1ccc2c(c1)C1C=CCC1C(C(=O)O)N2 (centres undefined),66.5% (inactive),40.8%
Cc1ccc(-c2[nH]c(-c3ccc(C(=O)O)cc3)nc2-c2ccccc2)cc1,61.6% (inactive),27.3%
O=C(c1sc2ccccc2c1Cl)N1CCN(CCc2ccccn2)CC1,-0.9% (inactive),–
O=C(O)c1ccc(-n2c(/C=C/c3cccc([N+](=O)[O-])c3)nc3ccccc3c2=O)cc1,1.4% (inactive),–
Cc1ccccc1-n1ncc2c1CC(C)(C)CC2NC(=O)c1cn[nH]c1C (centres undefined),-0.7% (inactive),–
CCc1cccc(NC(=O)CCS(=O)(=O)c2cc3c(cc2C)NC(=O)CO3)c1,0.8% (inactive),–
COc1cccc(NC(=O)Cc2c(O)c3ccccc3[nH]c2=O)c1,-2.3% (inactive),–

Compound,inhibition (at 20 µM),inhibition [1]
CCOc1cc(/C=C2\C(=N)N3N=C(N4CCCCC4)SC3=NC2=O)ccc1OC(=O)c1ccco1,20.5% (inactive),–
COCC1CCN(C(=O)c2cc(COc3ccc(C)c(C)c3)on2)C1 (centres undefined),0.9% (inactive),–
Nc1c(C(=O)Nc2ccccc2)sc2nc3c(c(-c4ccco4)c12)CCC3,-1.5% (inactive),–
CN(C)S(=O)(=O)c1cccc(C(=O)OCC(=O)NCc2ccc3c(c2)OCO3)c1,0.4% (inactive),–
Cc1ccc(N(CC(=O)NCc2ccccc2Cl)S(=O)(=O)c2cccs2)cc1,0.6% (inactive),–
O=C1N=C(N2CCCC2C(=O)O)S/C1=C\c1ccco1 (centres undefined),52.2% (active),–
C=CCn1c(CCC(O)COCCC)n[nH]c1=S (centres undefined),-0.8% (inactive),–
Cc1ccc(CCNC(=O)c2nnc(CS(=O)(=O)c3ccccc3)o2)cc1,-0.3% (inactive),–
NS(=O)(=O)c1ccc(Nc2nc3ccccc3nc2NS(=O)(=O)c2cccc([N+](=O)[O-])c2)cc1,69.6% (active),–
CCOC(=O)N1CCN(c2cc(NCCC(=O)O)c3c4c(onc24)-c2ccccc2C3=O)CC1,18% (inactive),–
Oc1c(Br)cc(/C=N/n2c(-c3ccccc3)n[nH]c2=S)cc1Br,64.4% (inactive),15.2%
COc1ccc(N2C(=O)c3cccc4c(N(C)CCO)ccc(c34)C2=O)cc1,150% (inactive),–
COc1cccc(/C=c2\s/c(=C/C(=O)c3ccc(C)cc3)[nH]c2=O)c1OC,4.7% (inactive),–
CC(=O)NN1C(=O)c2ccccc2NC1c1ccc(N(C)C)cc1 (centres undefined),-0.9% (inactive),–
N#C/C(=C\c1ccc(N2CCOCC2)o1)C(=O)NCCc1ccccc1,110% (active),–
N#C/C(=C/c1ccc(N2CCCCC2)o1)C(=O)Nc1ccc2ccccc2c1,153% (inactive),–
Oc1ccc2ccccc2c1C=Nc1ccccc1Br,0.3% (inactive),–
CCCC(C(=O)Nc1ccc2c(C)cc(=O)oc2c1)c1ccccc1 (centres undefined),0.5% (inactive),–
C#CCSc1nc(-c2ccccc2)cc(C(F)(F)F)c1C#N,-0.2% (inactive),–
COc1c(Br)cc(Br)cc1/C=N/NC(=O)c1ccncc1,-1% (inactive),–
Cc1ccc(/C=N/N=C/c2ccc(C)cc2)cc1,0.6% (inactive),–
O=C(c1cccnc1)N1CCN(Cc2ccc3c(c2)OCO3)CC1,2.7% (inactive),–
O=C(CCN1C(=O)/C(=C/c2ccc(Cl)cc2)SC1=S)Nc1cccc(C(=O)O)c1,62.4% (inactive),2.3%
CC1CCC2(CC1)NC(=O)N(Cc1cc(=O)n3ccsc3n1)C2=O (centres undefined),-0.3% (inactive),–

Compound,inhibition (at 20 µM),inhibition [1]
COc1ccc(C(=O)/C(C#N)=N/Nc2ccc([N+](=O)[O-])cc2)cc1,5.5% (inactive),–
Cc1sccc1C1C(C#N)=C(N)SC(N)=C1C#N,32.9% (inactive),–
CC(/C=C1\SC(=S)N(CC(=O)O)C1=O)=C\c1ccccc1,35.8% (inactive),–
N#CC1=C(N)SC(N)=C(C#N)C1c1ccoc1,97.5% (active),–
Clc1ccc(/C=N/NC2=Nc3cccc4cccc2c34)cc1,43.5% (inactive),–
COC(=O)c1cnn(-c2ccc(F)cc2F)c1/C=N/NC(N)=S,-1.1% (inactive),–
COC(=O)c1c(C(=O)NCc2ccccc2)ncn1CC(O)COc1ccccc1 (centres undefined),-0.4% (inactive),–
Cc1cc2c(cc1S(=O)(=O)N(C)Cc1ccccc1)OCC(=O)N2,-2% (inactive),–
Oc1c(Br)cc(/C=N/n2c(-c3ccccc3)n[nH]c2=S)c(Br)c1O,63.4% (active),–
COc1ccccc1-c1nnc(SCC(=O)N2CCC(C)CC2)o1,-1.2% (inactive),–
CCCC1Nc2ccc(C(=O)O)cc2C2C=CCC12 (centres undefined),49.7% (inactive),–
COc1ccc(OC)c(CNC(=O)CCSCc2ccc(F)cc2Cl)c1,0% (inactive),–
NC(=O)CC1Nc2cccc3cccc(c23)NC1=O (centres undefined),57.4% (active),–
COc1cccc(/C=N\NC(C)=O)c1OC/C=C/c1ccccc1,0.3% (inactive),–
CCC1(c2ccccc2)NC(=O)N(CC(=O)Nc2ccc(OC)nc2)C1=O (centres undefined),116% (active),–
Clc1ccc(-c2cnn3c(-c4ccncc4)ccnc23)cc1,-1.1% (inactive),–
N#C/C(=C\c1ccc(-c2ccc(C(=O)O)cc2)o1)C(=O)NCC1CCCO1 (centres undefined),11.9% (inactive),–
COc1ccc(NC(=S)NC(NC(=O)CCl)C(Cl)(Cl)Cl)c([N+](=O)[O-])c1 (centres undefined),7.2% (inactive),–
O=C(CCCN1C(=O)/C(=C\c2ccco2)SC1=S)Nc1ccc2ccccc2c1,65.1% (inactive),3%
O=c1[nH]c(C2CCN(S(=O)(=O)c3ccc(S(=O)(=O)NC4CC4)cc3)CC2)nc2c1nnn2Cc1ccccc1,-0.4% (inactive),–
CCC1=NN2C(=N)/C(=C\c3cccn3-c3ccc(Cl)cc3)C(=O)N=C2S1,30.5% (inactive),–
Oc1c(C=Nc2cccc3cccnc23)sc2ccccc12,85.8% (active),50.9%
CCOc1cc(/C=C2\C(=N)N3N=C(S(=O)(=O)CC)SC3=NC2=O)ccc1OC(=O)c1ccco1,60.6% (active),–
COc1cccc(OC)c1C(=O)Oc1ccc2c(c1)O/C(=C\c1ccncc1)C2=O,3.9% (inactive),–
